Assay outcomes: PubChem, National Center for Advancing Translational Sciences (NCATS)
Sm TGR inh = blocks Schistosoma mansoni thioredoxin glutathione reductase | Potency, µM (titrated, usually from 114 µM), for inactives: at the highest dose activity change, negative = inhibition, most hits filed as inhibitors | 360,000 tested, 3% active | Q962Y6 | purified TGR, DTNB reduction, TNB absorbance 405 nm | AID 485364; active = well fitted inhibition curve with a large enough effect; inconclusive = small, poorly fitted or top-dose-only effect; inactive = no such curve, though single readings can be large or run the other way; also: nearly all actives have a fitted effect of over 60% in size
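First, TGR (20 nM dispensed) and NADPH were mixed with compound. Second, a 15 min room-temperature incubation followed. Third, further NADPH and then DTNB were added to start the reaction. Finally, TNB absorbance was monitored kinetically.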
LASV entry inh = blocks Lassa virus binding to or entry into cells. Potency, µM (doses to about 37.9 µM), for inactives: at the highest dose activity change, negative = inhibition, actives largely listed as inhibitors. 300,000 tested, 1.2% active. Lassa virus pseudotype entry inhibition, cell reporter; calls by dose curve; tested in HEK293 cells; also: nearly all actives have a fitted effect of over 50% in size
Marburg entry inh = Marburg virus entry inhibition; 300,000 tested, 1.8% active; Marburg virus pseudotyped entry inhibition, cell reporter; Potency, µM (doses to about 37.8 µM), inactives show top-dose activity change, negative = inhibition, actives largely listed as inhibitors; calls by dose curve; tested in HEK293 cells
VACV Venus inh = inhibitors of vaccinia virus (Venus reporter) | Vaccinia virus Venus reporter expression, fluorescence | Potency, µM (series often up to 36.5 µM), inactives show at the top dose activity change, negative = inhibition, most hits filed as inhibitors | 330,000 tested, 0.46% active; calls by dose curve; tested in A549 cells; also: nearly all actives have a fitted effect of over 30% in size
FMDV antiviral = antivirals against foot and mouth disease virus; FMDV antiviral cell-based qHTS; Potency, µM (doses to about 57.9 µM), inactives show at the top dose activity change, negative = inhibition, hits mostly inhibitors; 410,000 tested, 1.2% active; AID 1159524; calls by dose curve; tested in HEK293T cells; also: read-out not given here; nearly all actives have a fitted effect of over 45% in size
Vaccinia mCherry = inhibitors of vaccinia virus infection (mCherry reporter signal); AID 720579; Vaccinia virus mCherry reporter infection, fluorescence; Potency, µM (top dose mostly 36.5 µM), for inactives: at the top dose activity change, negative = inhibition, hits mostly inhibitors; 310,000 tested, 0.63% active; calls by dose curve; tested in A549 cells; also: nearly all actives have a fitted effect of over 35% in size
Active calls of the source: *; i = inactive; ? = inconclusive; · = no result given; ! = repeats disagree; [ ] = dose if it differs, or a comment. Rows were chosen to be rich in hits. Some 5.4% of all compounds tested hit in one or more screens of this group. % is scaled to controls: 0 for no effect and ±100 for the full control effect; potency is read from the fitted curve at half-maximal effect.

SMILES	Sm TGR inh	LASV entry inh	Marburg entry inh	VACV Venus inh	FMDV antiviral	Vaccinia mCherry
CCCCCc1ccc(OCCOCCn2c[n+](C)c3ccccc32)c(CCCCC)c1	-9%	·	·	11µM*	25µM*	16µM*
COC(=O)C1=C(C)N(c2ccc(OC)c(OC)c2)C(=O)/C1=C\c1ccco1	16µM*	·	·	·	-14%	·
Cc1ccc(S(=O)(=O)c2cn(C)c3cc(N4CCCCCC4)c(F)cc3c2=O)cc1	-4%	-6%[46.1 µM]	·	-21%	-27%	-12%
COc1ccc(CN2CCNCC2)cc1	50µM*	·	·	·	-4%	·
CCOc1ccc(C(=O)CN2CCN(S(=O)(=O)c3ccc(Cl)cc3)CC2)cc1	32µM*	-7%	-12%[46.1 µM]	0%	-29%	·
CC(=O)Nc1ccc(N2CCCCC2)cc1	-19%	7%	29%	-6%	·	-12%
CCOC(=O)c1ccc(N2C(=O)c3n[nH]c(-c4ccco4)c3C2c2ccc(F)cc2)cc1 (stereo not drawn)	?	?	?	-12%	?	-25%
CCc1ccc(NC(=O)c2sc(-n3nc(C)c(Cc4ccc(OC)cc4)c3C)nc2C)cc1	-3%	12%[46.1 µM]	?	-14%	-29%	-4%
COc1ccc(N2CCN(c3ncnc4c3[nH]c3ccccc34)CC2)cc1	1%	?	?	?	4µM*	·
CCOC(=O)N1CCN(CC(=O)Nc2ccc(Oc3ccccc3)cc2)CC1	-17%	0.56µM*	-27%	-11%	?	i
O=C1C=CC(=O)N1CCNc1ncc(C(F)(F)F)cc1Cl	0.4µM*	?	?	-28%	32µM*	?
CC1CCC2(CC1)NC(=O)N(NC(=O)CCl)C2=O (stereo not drawn)	7%	6%	-20%[46.1 µM]	?	-3%	16µM*
COc1cc2c(c(OC)c1)[C@H](C=Cc1ccccc1)[C@@H]([C@H](O)CO)OC2	·	·	17%[14.2 µM]	·	·	·
COc1ccc(/C=C/C(=O)Nc2ccccc2F)cc1S(=O)(=O)N1CCOCC1	·	?	?	-19%	25µM*	-1%
C#CC[C@@]1(C(=O)OC)C=C[C@@H](C)[C@H](c2ccccc2Br)N1C(=O)C(F)(F)F	·	·	-2%[14.2 µM]	·	·	·
Cc1ccc2nc(Cl)c3cc(C(=O)NCCCN4CCCC4)sc3c2c1	-9%	-18%[46.1 µM]	10µM*	?	-2%	i
CCc1cc2c(nc1CC)CCN(CCC(C)=NOC[C@H]1O[C@H](c3ccccc3)C=C[C@H]1Oc1ccc(OC)cc1)C2	·	·	-25%[14.2 µM]	·	·	·
Clc1ccc(C2Nc3cccc4cccc(c34)N2)cc1Cl	14µM*	·	·	·	9%	·
Oc1ccc2ccccc2c1CN1CCN(C/C=C/c2ccccc2)CC1	2.8µM*	-17%[46.1 µM]	?	-7%	-17%	?
O=C1C(Nc2ccc(O)cc2)=C/C(=N/S(=O)(=O)c2cccs2)c2ccccc21	-17%	3.5µM*	2.5µM*	2µM*	13µM*	?
Cc1ccc2sc(N(CCCN(C)C)C(=O)c3ccc(S(=O)(=O)N(C)Cc4ccccc4)cc3)nc2c1C	-3%	?	?	?	32µM*	-26%
COc1ccc(CC2C(=O)Nc3ccc(Br)cc32)cc1OC (stereo not drawn)	12%	-4%[46.1 µM]	2%[46.1 µM]	-14%	-27%	-6%
COc1ccc(NC(=O)c2ccc(Br)o2)cc1	1%	?	8%	-8%	40%	-4%
CC(=O)Oc1cccc(N2C(=O)C3C4C=CC(C4=C(C)C)C3C2=O)c1 (stereo not drawn)	-24%	21%	-11%	·	-13%	·
Cc1occc1-c1nc(-c2ccccn2)no1	6%	?	11µM*	-8%	-40%	?
SMILES	Sm TGR inh	LASV entry inh	Marburg entry inh	VACV Venus inh	FMDV antiviral	Vaccinia mCherry
COc1ccc(-n2cc(C(=O)NCCc3ccc(C)cc3)c3ccccc3c2=O)cc1	-1%	-18%[46.1 µM]	·	-11%	-8%	-11%
Cc1ccn2c(=O)c(C(=O)NC(C)c3ccccc3)c(O)nc2c1 (stereo not drawn)	11%	·	?	-26%	-2%	-14%
CCCCN1CCC(n2c(=O)[nH]c3ccccc32)CC1	·	-8%	?	·	·	·
O=C(c1cc(Cl)ccc1Cl)N1CCN(c2ccccn2)CC1	4%	-3%	?	-5%	?	-9%
O=C(O)Cc1nc(-c2cccnc2)sc1-c1ccc(Br)cc1	11µM*	12%	1%[46.1 µM]	-11%	2%	-14%
Cc1cn([C@@H](CCCCNC(=O)OC(C)(C)C)C(=O)NCCCCCCCCCCC(=O)N2CCN(C(=O)OC(C)(C)C)CC2)nn1	-7%	·	·	?	11µM*	-11%
COc1ccc(C)cc1NC(=O)Cn1c(=O)oc2cc(S(=O)(=O)N3CCCCC3)ccc21	2%	·	7%[46.1 µM]	-10%	-11%	-9%
Cc1ccc(CSC2=Nc3ccccc3C3=NC(CC(=O)NC4CCCCC4)C(=O)N23)cc1 (stereo not drawn)	5%	-5%[46.1 µM]	·	-13%	6%	-18%
Cc1ccc(/C=N/Nc2cn[nH]c(=O)n2)o1	50%	15%[46.1 µM]	-10%[46.1 µM]	-12%	24%	-9%
COc1cc(=O)n2c(c1C(=O)N(C)Cc1nonc1C)CCN(Cc1ccccc1F)CC2	·	·	·	1%	-7%	-2%
CCOc1ccccc1NC(=O)c1c(NCc2cccs2)sc2c1CCCCC2	7%	0%[46.1 µM]	·	-9%	38%	-3%
COc1cccc2c1C(=O)c1c(O)c3c(c(O)c1C2=O)C[C@](O)(C(C)=O)C[C@H]3O[C@@H]1C[C@@H](N)[C@@H](O)[C@@H](C)O1	-15%	·	·	481%	-4%	44%
CCC(=O)N(Cc1ccc(S(N)(=O)=O)cc1)C1CC(=O)N(c2ccc(OC)cc2)C1=O (stereo not drawn)	28µM*	16%	11%	-20%	-14%	·
Cc1cc(C)c2nc(NNC(=O)c3ccc(S(=O)(=O)N4CC(C)CC(C)C4)cc3)sc2c1 (stereo not drawn)	-1%	?	15µM*	?	-19%	?
Cc1cc(C(=O)OCC(=O)Nc2cc(S(=O)(=O)N(C)C)ccc2C)c2ccccc2n1	5%	6%	-17%	1%	16µM*	0%
COC(=O)C1=C(C)NC(=O)NC1c1ccc(-c2ccc(F)cc2)o1 (stereo not drawn)	14µM*	-10%[46.1 µM]	-2%[46.1 µM]	2%	-9%	i
COc1ccc(CCC(=O)NCc2nc3cccnc3n2Cc2ccccc2)cc1	-9%	3%[46.1 µM]	·	-10%	3%	-11%
CCOc1cccc(/C=N/NC(=S)Nc2cc(S(=O)(=O)N3CCOCC3)ccc2N2CCOCC2)c1O	-2%	?	?	?	?	7.1µM*
COCCNC(=O)C(c1ccc(F)cc1)N(C(=O)CCC(=O)Nc1nccs1)c1cccc(C)c1 (stereo not drawn)	26%	-9%	?	-14%	-10%	-14%
COc1ccc(C2c3c(n(C)c4ccccc34)C(=O)N2CC(=O)Nc2cccc(Cl)c2)cc1 (stereo not drawn)	-4%	0%[46.1 µM]	·	-7%	-13%	-12%
CC1CC(Nc2ccccc2)c2ccccc2N1C(=O)c1ccncc1 (stereo not drawn)	4%	-24%	10µM*	-13%	-3%	-8%
